Source: PubChem BioAssay (National Center for Advancing Translational Sciences (NCATS))
KB-3-1 cytotox = kills parental KB-3-1 adenocarcinoma cells; 400,000 tested, 1.4% active; Potency, µM (doses to about 46.1 µM), most hits filed as cytotoxic; AID 1347075; KB-3-1 viability, CellTiter-Glo ATP luminescence, 72 h; further: nearly all actives have a fitted effect of over 60% in size
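Luminescent ATP read-out (CellTiter-Glo) measures survival of drug-naive KB-3-1 cells after 72 h compound exposure at 37 °C. Titration series was screened from lowest to highest concentration, with DMSO vehicle plates as background controls.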
MCF10A rerep = inducers of DNA re-replication in MCF 10A breast cells. MCF 10A DNA re-replication, Hoechst nuclear intensity, 48 h. Potency, µM (titrated, usually from 46.1 µM), actives largely listed as activators. 350,000 tested, 2.9% active; further: nearly all actives have a fitted effect of over 50% in size
KB-V1 cytotox = KB-V1 MDR subline cytotoxicity; KB-V1 MDR cells viability, CellTiter-Glo, 72 h; AID 1347076; 400,000 tested, 3.4% active; Potency, µM (highest dose often 46.1 µM), actives largely listed as cytotoxic; further: nearly all actives have a fitted effect of over 60% in size
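Following 72 h at 37 degrees C with compound, KB-V1 cell viability was read by CellTiter-Glo luminescence, medium being phenol-red-free DMEM plus 10% FBS; concentration-response parameters came from normalized, curve-fitted qHTS data.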
SW480 rereplic = induces DNA re-replication in SW480 colon adenocarcinoma cells; 340,000 tested, 1.8% active; Potency, µM (titrated, usually from 46.1 µM), hits mostly activators; AID 624297; SW480 DNA re-replication, Hoechst DNA content imaging, 48 h; further: nearly all actives have a fitted effect of over 55% in size
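First, 250 cells per well were seeded. Next, compound or vehicle (23 nL) was pinned in, plates sat 48 hr at 37 C. Finally Hoechst was added for 40 min before fluorescence scanning.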
ELG1 DNA repair = inhibitors of ELG1-dependent DNA repair in HEK293T cells | HEK293T ELG1-luciferase reporter, luminescence, 16 h; DNA damage induced by 5-fluorouridine | Potency, µM (doses to about 46.1 µM), most hits filed as inhibitors | 330,000 tested, 2.3% active; further: nearly all actives have a fitted effect of over 55% in size
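Luminescence from the luciferase reporter, measured 30 min after ONE-Glo reagent at room temperature, was the read-out. Beforehand, 2,000 cells per well were exposed for 16 hr at 37 °C to 5-fluorouridine together with compound or vehicle.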
Each line names hits and unclear results; the compound was inactive in the other large screens. Only some compounds are listed: those with a hit (about 8.1% of all), similar ones and a draw of the others. The call rests on the fitted dose curve; in most records, active means well fitted curve in the direction sought with a large enough effect; inconclusive means small, poorly fitted or top-dose-only effect, or another doubt; inactive means no such curve, though single readings can be large; an effect the other way counts as inactive or inconclusive.

Cn1c(O)c(N=NC(=O)c2ccccc2O)c2ccccc21	MCF10A rerep inconclusive, KB-V1 cytotox 16µM, SW480 rereplic inconclusive, ELG1 DNA repair inconclusive
Cc1ccc(O)c(N=CC2=C(O)c3ccccc3C2=O)c1	MCF10A rerep inconclusive, SW480 rereplic inconclusive, ELG1 DNA repair inconclusive
CCOCC(=O)Nc1nc2ccc(OC)cc2s1	ELG1 DNA repair inconclusive
Cc1ccc(S(=O)(=O)N(C)CC(=O)Nc2ccc3c(c2)OCO3)cc1	KB-V1 cytotox inconclusive
CCc1cc2c(C)ccc(C)c2nc1SCC(=O)Nc1cc(C)on1	none
O=C(Nc1ccc([N+](=O)[O-])cc1Cl)c1cccc([N+](=O)[O-])c1	none (no result: MCF10A rerep, SW480 rereplic, ELG1 DNA repair)
CCc1ccc(C(=O)NC(=S)Nc2ccc(N3CCOCC3)cc2)cc1	KB-V1 cytotox 18µM, ELG1 DNA repair inconclusive
O=C(COC(=O)c1ccc(Cl)nc1)NNC(=O)c1ccc(Br)cc1	none
COc1ccc(S(=O)(=O)N2CN(Cc3ccco3)c3nc4ccccc4nc32)cc1	KB-V1 cytotox 5.8µM, SW480 rereplic inconclusive
CSc1ccccc1NC(=O)CN(C)C(=O)/C=C/c1ccccc1	none
CC(Oc1ccccc1)C(=O)Nc1nc(-c2ccccn2)cs1 (stereo not given)	KB-3-1 cytotox inconclusive, MCF10A rerep inconclusive, ELG1 DNA repair inconclusive
O=C(O)CCCCCNC(=O)OCC1c2ccccc2-c2ccccc21	none
CCOC(=O)Nc1ccc2c(c1)N(C(=O)CCN1CCOCC1)c1ccccc1S2	MCF10A rerep inconclusive
CC(C)c1ccc(/C=C/C(=O)N2CCOCC2)cc1	MCF10A rerep inconclusive, ELG1 DNA repair inconclusive
O=C(N/N=C/c1ccc(-c2ccccc2Cl)o1)c1ccccc1	KB-3-1 cytotox inconclusive, MCF10A rerep 29µM, KB-V1 cytotox inconclusive, SW480 rereplic inconclusive
Cc1cccc2cc(/C=C3\N=C(c4ccccc4)OC3=O)c(N3CCOCC3)nc12	none
OCC1OC(n2cnc3c(NCc4ccccc4O)ncnc32)C(O)C1O (stereo not given)	KB-3-1 cytotox inconclusive, MCF10A rerep inconclusive, KB-V1 cytotox 10µM, SW480 rereplic 2.3µM (no result: ELG1 DNA repair)
C[C@H](NC(=O)c1nc[nH]c1C(=O)NCc1ccc(CNC(=O)OC(C)(C)C)cc1)c1ccccc1	KB-3-1 cytotox inconclusive, MCF10A rerep 14.6µM, KB-V1 cytotox inconclusive, ELG1 DNA repair 18.3µM
CCOC(=O)N1CCN(c2nc(-c3cccc(OC)c3)cc(C(F)(F)F)n2)CC1	MCF10A rerep inconclusive
CCCCCc1ccc(OCCCC[n+]2ccc(C)cc2)c(CCCCC)c1	KB-3-1 cytotox 5.8µM, ELG1 DNA repair 15µM
Cc1ccc2[nH]c(C(=O)NN=C3CCCCC3)c(-c3ccccc3)c2c1	MCF10A rerep 16.4µM, KB-V1 cytotox inconclusive, SW480 rereplic inconclusive, ELG1 DNA repair inconclusive
CCOC(=O)C1=C(C)NC2=C(C(=O)CC(c3cccs3)C2)C1c1cccs1 (stereo not given)	KB-3-1 cytotox 5.8µM, MCF10A rerep 20µM, KB-V1 cytotox 15µM, SW480 rereplic inconclusive, ELG1 DNA repair inconclusive
COc1ccc(-c2cc(-c3nc4ccccn4c3NCc3ccccc3)ccc2OC)cc1	MCF10A rerep 5.8µM, KB-V1 cytotox inconclusive, SW480 rereplic 16.4µM, ELG1 DNA repair 2.31µM
Nc1cccc2c1C(=O)N(Cc1cccc(Cl)c1)C2=O	MCF10A rerep 16µM, SW480 rereplic inconclusive
CN1CCN(S(=O)(=O)c2ccc(Sc3nnnn3-c3ccccc3)c([N+](=O)[O-])c2)CC1	KB-3-1 cytotox inconclusive, MCF10A rerep 6.5µM, KB-V1 cytotox inconclusive, SW480 rereplic 16µM
O=C(CSc1nncs1)Nc1ccc(N2CCCCC2)cc1	KB-3-1 cytotox inconclusive, KB-V1 cytotox 16.4µM, ELG1 DNA repair inconclusive
O=c1nc(Nc2ccccc2)oc2ccccc12	KB-V1 cytotox inconclusive, ELG1 DNA repair inconclusive
Cc1cn([C@H]2C[C@H](O)[C@@H](CNCc3ccc(-c4cc(Cl)ccc4C(F)(F)F)o3)O2)c(=O)[nH]c1=O	none (no result: MCF10A rerep, SW480 rereplic, ELG1 DNA repair)
C=CCn1c(COC)nnc1SCC(=O)c1ccc(F)cc1	ELG1 DNA repair inconclusive
COc1cc2nc(N3CCN(C(=O)[C@@H]4COc5ccccc5O4)CC3)nc(N)c2cc1OC	none (no result: KB-3-1 cytotox, KB-V1 cytotox, ELG1 DNA repair)
Cn1c(SCC(=O)N(C2CCCCC2)C2CCCCC2)nnc1-c1cccs1	KB-3-1 cytotox inconclusive, MCF10A rerep 13µM, SW480 rereplic inconclusive, ELG1 DNA repair inconclusive
COc1ccc(OC)c(NC(=O)NNC(=O)c2cc3occc3[nH]2)c1	KB-V1 cytotox inconclusive
